# Test results: PubChem BioAssay (NCI)
# Compounds without any hit were thinned out: in the full panel of roughly 83,000, 20% have a hit.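 Results are percent growth after 48 hours of single-concentration exposure. 100 means growth as in untreated cells, lower positive values show inhibition; negative values down to -100 show cell death.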 The source made the active and inactive calls. How the source made its calls: active means growth percent below 10; inactive means the rest.
# Tested on: MALME-3M melanoma
# Assay: NCI-60 one-dose screen, 48 h (100 = growth as untreated, 0 = no growth, -100 = all killed)
# Conditions: 10 µM unless noted
row,Structure (SMILES),growth
1,N#CC1=C(N)Oc2c(c(N)nn2-c2ccccc2)C1c1ccc(Cl)cc1Cl (stereo not drawn),104% (inactive)
2,C=C(C)[C@@H]1CC[C@]2(C=O)CC[C@]3(C)[C@H](CC[C@@H]4[C@@]5(C)C/C(=C/c6cccnc6)C(=O)C(C)(C)[C@@H]5CC[C@]43C)[C@@H]12,88.1% (inactive)
3,C=C(C)[C@@H]1CC[C@]2(C(=O)N3CCN(CC)CC3)CC[C@]3(C)[C@H](CC[C@@H]4[C@@](C)(CCC(=O)N5CCN(CC)CC5)[C@H](C(=C)C)CC[C@]43C)[C@@H]12,43.2% (inactive)
4,CCN1CCN(C(=O)[C@]23CCC(C)(C)C[C@H]2C2=CC[C@@H]4[C@@]5(C)CC/C(=N/O)C(C)(C)[C@@H]5CC[C@@]4(C)[C@]2(C)CC3)CC1,62.9% (inactive)
5,N#CC1=C(N)Oc2c(sc3c(F)cccc23)C1c1ccc(Cl)cc1 (stereo not drawn),57.9% (inactive)
6,O=C1c2cccc3cccc(c23)C(=O)N1CC#Cc1ccc2c3c(cccc13)C(=O)N(CCN1CCNCC1)C2=O,-45% (active)
7,C=C(C)[C@@H]1CC[C@]2(/C=N/Nc3ccncc3)CC[C@]3(C)[C@H](CC[C@@H]4[C@@]5(C)CCCNC(C)(C)[C@@H]5CC[C@]43C)[C@@H]12,80.3% (inactive)
8,Cc1ccnc2c(OCc3ccccc3)cccc12,84.4% (inactive)
9,C=CC(=O)N[C@H](Cc1ccc(-c2cc(Cl)cc(Cl)c2)cc1)[C@H](O)[C@@H](O)C(=O)O,90.1% (inactive)
10,C=COCCCCCCCCCCCCCCCCCC,109% (inactive)
11,COc1cc2ncnc(Nc3ccc(Oc4ccnc(C)c4)c(C)c3)c2cc1NC(=O)CC1CCSS1 (stereo not drawn),-27.5% (active)
12,CN1CCN(c2nc(-c3csc(-c4cccs4)n3)cc3ccccc23)CC1,70.4% (inactive)
13,O=C(O[C@@H]1Cc2c(O)cc(O)cc2O[C@@H]1c1cc(O)c(O)c(O)c1)c1cc(O)c2c(c1)OCO2,108% (inactive)
14,C/C(Cc1ccc(Cl)cc1)=C(/c1ccc(Cl)cc1)c1ccc(OCCN2CCCC2)cc1,77.7% (inactive)
15,Cc1cc(N(CCCNc2ccnc3cc(Cl)ccc23)Cc2ccco2)nc(N2CCOCC2)n1,92.8% (inactive)
16,Cc1ccccc1-c1nc(C(Cl)Cl)nc2cc(-c3ccccc3)nn12,86.2% (inactive)
17,O=C1/C(=C\C(Cl)=C/c2ccc([N+](=O)[O-])cc2)SC(=S)N1CCc1ccc(O)cc1,-64.5% (active)
18,Brc1ccc2c(c1)c(-c1nc(-c3c[nH]c4ncccc34)cs1)cn2CCCN1CCCCC1,-45.9% (active)
19,Cn1c(/C(C#N)=C/c2ccc3ccccc3c2)cc2ccccc21,46.5% (inactive)

row,Structure (SMILES),growth
1,CN(CSc1ccc(Cl)cc1)c1ccc(CSc2ccc(Cl)cc2)cc1,102% (inactive)
2,CCNCCCn1c2c(c3ccc([N+](=O)[O-])cc3c1=O)C(=O)c1cc(OC)cnc1-2,-61.8% (active)
3,CC1(C)NC2=C(C(Nc3cccnc3)N1)C(c1ccc([N+](=O)[O-])cc1)C(C(=O)c1ccc(N=[N+]=[N-])cc1)O2 (stereo not drawn),99.2% (inactive)
4,COc1ccc(C2C(C#N)=C(N)Oc3c2sc2c(F)cccc32)cc1 (stereo not drawn),65.4% (inactive)
5,COc1cc(-c2cc3ncccc3c3[nH]c(=O)c4cccnc4c23)cc(OC)c1OC,55.4% (inactive)
6,CCCCC/C(=C\c1ccccc1)C1OC(C)C(C)O1 (stereo not drawn),104% (inactive)
7,COc1ccc2c(c1)c(-c1nc(-c3c[nH]c4ncccc34)cs1)cn2CCNC(=O)OC(C)(C)C,103% (inactive)
8,COc1cc(/C=C/c2cc(/C=C/c3ccc(O)c(OC)c3)n(-c3ccccc3)c(=O)n2)ccc1O,90.4% (inactive)
9,CCN1CCN(C(=O)[C@]23CC[C@@H](C)[C@H](C)[C@H]2C2=CC[C@@H]4[C@@]5(C)C/C(=C/c6cccc(OC)c6OC)C(=O)C(C)(C)[C@@H]5CC[C@@]4(C)[C@]2(C)CC3)CC1,35.2% (inactive)
10,COc1cc2c(cc1-c1c(C)noc1C)ncc1nc(C3CCCCC3)n([C@@H](C)COC(F)F)c12,72.1% (inactive)
11,CC(=O)OC[C@]12CC[C@@H](/C(C)=N/O)[C@@H]1[C@H]1CC[C@@H]3[C@@]4(C)CCCNC(C)(C)[C@@H]4CC[C@@]3(C)[C@]1(C)CC2,89.2% (inactive)
12,Brc1cnc2[nH]cc(-c3nnc(-c4ccccc4)o3)c2c1,78.9% (inactive)
13,COc1ccc2[nH]c(-c3ccc(Cl)cc3)cc(=O)c2c1,98.6% (inactive)
14,CCN1CCN(C(=O)[C@]23CCC(C)(C)C[C@@H]2C2=CC[C@@H]4[C@@]5(C)C/C(=C/c6ccncc6)C(=O)C(C)(C)[C@@H]5CC[C@@]4(C)[C@]2(C)CC3)CC1,-87.9% (active)
15,COc1ccc(/C=C(\C#N)c2cc3ccccc3n2S(C)(=O)=O)cc1,66.5% (inactive)
16,Cc1ccc(S(=O)(=O)Nc2ccc(-c3cc(-c4cccc(F)c4)c(C#N)c(=O)[nH]3)cc2)cc1,92.6% (inactive)
17,N#CC1=C(N)Oc2c(c(N)nn2-c2ccccc2)C1c1ccc(Cl)cc1 (stereo not drawn),106% (inactive)
18,C=C(C)[C@@H]1CC[C@]2(CN)CC[C@]3(C)[C@H](CC[C@@H]4[C@@]5(C)CCC(=O)NC(C)(C)[C@@H]5CC[C@]43C)[C@@H]12,-14.1% (active)
19,CC1(C)[C@@H](O)CC[C@]2(C)[C@H]3CC[C@@H]4[C@H]5[C@H](C(=O)/C=C/c6ccc(C(F)(F)F)cc6)CC[C@]5(CO)CC[C@@]4(C)[C@]3(C)CC[C@@H]12,8.37% (active)
